Here are results for 53 compounds from PubChem BioAssay (EPA / NIEHS).

The nature of assay [1]: ATG_XTT_Cytotoxicity: Cytotoxicity Assessment in the Attagene TRANS-FACTORIAL HepG2 Assay (AID 2283584).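 As to AC50: cells exposed to compound for 24 h before reading; active means loss of viability signal versus DMSO baseline.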 In outline:
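Viability endpoint from XTT after 24 h chemical exposure of reporter-transfected human HepG2 liver cells; signal loss fitted relative to DMSO negative control.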

Assay [2] in a line: TOX21_p53_BLA_p2_viability: Viability Assessment in the Tox21 HCT-116 p53 Agonism Beta-lactamase Assay, Phase 2 (AID 2283591).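 Also: compound exposure lasted 16 h at 37 °C; actives lower the ATP signal meaning cytotoxicity.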 In outline:
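HCT116 p53-bla cells, 4000/well, dosed after 5 h plating (217-fold dilution of DMSO stocks) and incubated 16 h at 37C. Viability taken as cellular ATP by CellTiter-Glo luminescence after 30 min RT; signal loss marks cytotoxicity.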

Assay [3] concerns the target Cellular tumor antigen p53 (Homo sapiens) (UniProt P04637). Nature of the assay: TOX21_p53_BLA_p2_ratio: Tox21 HCT-116 p53 Agonism Beta-lactamase Assay, Ratio, Phase 2 (AID 2283592). The procedure, abridged: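 Gain-of-signal p53 agonism was scored from the beta-lactamase FRET ratio (460/530 nm, 405 nm excitation) in HCT116 cells treated 16 h at 37C, 5% CO2, with DMSO serving as negative control and baseline.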

Assay [4] in a line: TOX21_p53_BLA_p3_viability: Viability Assessment in the Tox21 HCT-116 p53 Agonism Beta-lactamase Assay, Phase 3 (AID 2283593).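 Also: cells exposed to compound for 16 h before reading.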 In outline:
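HCT116 cells, 4000/well, dosed 5 h after plating by pin transfer (217-fold dilution from DMSO stock) and incubated 16 h at 37C, 5% CO2. Viability read as ATP luminescence with CellTiter-Glo after 30 min at room temperature.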

Assay [5] addresses Cellular tumor antigen p53 (Homo sapiens) (UniProt P04637). Description: TOX21_p53_BLA_p3_ratio: Tox21 HCT-116 p53 Agonism Beta-lactamase Assay, Ratio, Phase 3 (AID 2283596). In outline:
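HCT116 p53-bla cells (4000/well) given compound in DMSO (217-fold dilution) after 5 h, incubated 16 h at 37C. CCF4-AM substrate 2 h at room temperature; 460/530 nm emission ratio, gain fitted against DMSO.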

“And” between values parts separate entries of the source, which are not always exact repeats. Equal entries are not always repeated. Results filed as inconclusive are left out. A structure can be active in one record and inactive in another. The source made the active and inactive calls. The calls were made as follows: active = hit-call score of the fitted dose curve at least 0.9, where 1 is the maximum; inconclusive = response in the unintended direction; inactive = score below 0.9.

What is called AC50 is the midpoint of the concentration-response curve, whichever way the signal moves.

Cellular tumor antigen p53 (Homo sapiens), sequence (P04637 whole entry, looked up): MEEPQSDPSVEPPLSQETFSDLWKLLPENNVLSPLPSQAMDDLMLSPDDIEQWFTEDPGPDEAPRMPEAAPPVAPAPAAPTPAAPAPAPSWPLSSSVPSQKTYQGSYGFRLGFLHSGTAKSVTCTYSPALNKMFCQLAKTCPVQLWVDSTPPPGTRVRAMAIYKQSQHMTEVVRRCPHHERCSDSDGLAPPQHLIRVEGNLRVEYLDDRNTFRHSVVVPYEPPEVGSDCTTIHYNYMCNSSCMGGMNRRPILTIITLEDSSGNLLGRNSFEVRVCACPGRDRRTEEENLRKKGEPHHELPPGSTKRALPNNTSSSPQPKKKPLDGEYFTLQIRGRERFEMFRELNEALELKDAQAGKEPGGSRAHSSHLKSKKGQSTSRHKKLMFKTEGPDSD

For `O=C1c2ccccc2C(=O)c2cc(S(=O)(=O)O)ccc21`, in assay [1], the compound was called inactive.

Consider `CCc1occc(=O)c1O`, for which the call in assay [1] and in assay [2] was inactive.

As for `Nc1ccc(Cl)c(N)c1`, in assay [1], the compound was classed as inactive.

In the case of `CCCCCCCCCC[N+](C)(CCCCCCCCCC)CCC[Si](OC)(OC)OC`, the AC50 in assay [1] is 43.9 µM (active).

`CC(C)c1ccc2ncccc2c1`: the result in assay [1] was inactive.

As to `CCOB(OCC)OCC`, the call in assay [1] was inactive.

As to `CCCCCCCCCCCCc1ccc(O)cc1`, the AC50 is 50.4 µM (active) in assay [1], 65.5 µM (active) in assay [3], 39.9 µM (active) in assay [4] and 49.9 µM (active) in assay [5]. Besides, the result in assay [1] was inactive.

Take `Cc1c(O)cccc1O`: the result in assay [1] was inactive.

Turning to `Oc1ccc(-c2ccccc2)c(Cl)c1`, the AC50 in assay [1] was 159 µM (active). Moreover, the result in assay [1], in assay [2], in assay [4] and in assay [5] was inactive.

For `COc1ccc(C(=O)/C(Br)=C\C(=O)O)cc1`, the outcome in assay [1], in assay [2] and in assay [4] was inactive. The AC50 was 86.2 µM (active) in assay [2]; 24.8 µM (active) and 24.2 µM (active) in assay [3]; 74.8 µM (active) in assay [4]; 14.4 µM (active) and 25.8 µM (active) in assay [5].

Turning to `C=CCCCCCCCCOC(C)=O`, the compound was called inactive in assay [1].

In the case of `CCC(C)C(=O)OC` (centres undefined), the compound was classed as inactive in assay [1].

Turning to `O=C(O)CCC(=O)O`, the result in assay [1] was inactive.

Turning to `CCCCCCO`, the outcome in assay [1], in assay [2], in assay [4] and in assay [5] was inactive.

Turning to `CCCc1ccc(O)c(OC)c1`, the result in assay [1], in assay [3] and in assay [5] was inactive.

Take `O=C(OCCc1ccccc1)c1ccccc1`: the compound was classed as inactive in assay [1], in assay [3] and in assay [5].

Consider `C=C(C)[C@@H]1CC=C(C)CC1`, for which the compound was called inactive in assay [1], in assay [2], in assay [4] and in assay [5].

Regarding `CCCCCOC(=O)CCCCC`, the compound was called inactive in assay [1], in assay [3], in assay [4] and in assay [5].

As to `COC(C=C(C)CCC=C(C)C)OC`, the result in assay [1], in assay [2] and in assay [5] was inactive.

Take `O=C(C=Cc1ccccc1)OCCc1ccccc1`: the outcome in assay [1], in assay [3], in assay [4] and in assay [5] was inactive.

`Cc1c(C(=O)c2c[nH]n(C)c2=O)ccc(S(C)(=O)=O)c1C1=NOCC1`: the compound was classed as inactive in assay [1], in assay [3], in assay [4] and in assay [5].

`CN(C)Cc1cc(CN(C)C)c(O)c(CN(C)C)c1`: the outcome in assay [1], in assay [3], in assay [4] and in assay [5] was inactive.

On to `CCCCCCCCCCCC(C)=O`, for which the result in assay [1] and in assay [4] was inactive.

As to `Cc1ccc(S(=O)(=O)N=C=O)cc1`, the call in assay [1], in assay [2], in assay [4] and in assay [5] was inactive.

For `CCC[Si](OC)(OC)OC`, the compound was classed as inactive in assay [1], in assay [4] and in assay [5].

With `NNS(=O)(=O)c1ccc(Oc2ccc(S(=O)(=O)NN)cc2)cc1`, the call in assay [1] and in assay [4] was inactive.

Regarding `CCC1COC(=O)O1` (centres undefined), the compound was classed as inactive in assay [1], in assay [4] and in assay [5].

In the case of `CC(CC=O)CC(C)(C)C` (centres undefined), the outcome in assay [1], in assay [2] and in assay [5] was inactive.

As for `O=C(O)CC(C(=O)O)S(=O)(=O)O` (centres undefined), the compound was called inactive in assay [1] and in assay [4].

For the compound `Cc1cc(C)n(CO)n1`, the outcome in assay [1], in assay [2], in assay [4] and in assay [5] was inactive.

Take `Nc1ncnc2nc[nH]c12`: the compound was classed as inactive in assay [1], in assay [3], in assay [4] and in assay [5].

`CC(C)(O)Cc1ccccc1`: the compound was classed as inactive in assay [1], in assay [3], in assay [4] and in assay [5].

Regarding `C=CC(=O)OCC(C)OCC(C)OCC(C)OC(=O)C=C` (centres undefined), the compound was called inactive in assay [1], in assay [3], in assay [4] and in assay [5].

Consider `CC(C)C(=O)OCCOc1ccccc1`, for which the result in assay [1], in assay [2] and in assay [5] was inactive.

With `C=Cc1ccc(OC(C)=O)cc1`, the outcome in assay [1], in assay [3], in assay [4] and in assay [5] was inactive.

In the case of `O=C(Cl)c1c(Cl)c(Cl)c(C(=O)Cl)c(Cl)c1Cl`, the result in assay [1], in assay [2], in assay [4] and in assay [5] was inactive.

`CCCCCCCCCCCC(=O)OCC`: the result in assay [1], in assay [2], in assay [4] and in assay [5] was inactive.

On to `CCCCOCCOCCOC(C)=O`, for which the compound was classed as inactive in assay [1], in assay [4] and in assay [5].

Take `C=CC(=O)OCCCCCCOC(=O)C=C`: the result in assay [1], in assay [2] and in assay [4] was inactive. Further, the AC50 in assay [5] is 54.4 µM (active) and 63.2 µM (active).

Consider `Clc1cc(Cl)c(Cl)c(Cl)c1Cl`, for which the compound was classed as inactive in assay [1], in assay [3], in assay [4] and in assay [5].

Turning to `CCCCCC(=O)OCC`, the call in assay [1] and in assay [4] was inactive.

On to `CC(C)(C)NC(=O)[C@H]1CC[C@H]2[C@@H]3CC[C@H]4NC(=O)C=C[C@]4(C)[C@H]3CC[C@]12C`, for which the compound was classed as inactive in assay [1], in assay [2], in assay [4] and in assay [5].

Regarding `CCCCCC[C@@H](O)C/C=C\CCCCCCCC(=O)OCC(O)CO` (some centres undefined), the outcome in assay [1], in assay [3], in assay [4] and in assay [5] was inactive.

In the case of `CC(CCC(=O)O)(c1ccc(O)cc1)c1ccc(O)cc1`, the call in assay [1], in assay [3], in assay [4] and in assay [5] was inactive.

`CC(=O)OC/C=C(/C)CCC=C(C)C`: the compound was classed as inactive in assay [1], in assay [3] and in assay [5].

Regarding `CC(=O)OCC=C(C)C`, the compound was called inactive in assay [1], in assay [3] and in assay [5].

Regarding `CCC(C)(O)CCCC(C)C` (centres undefined), the outcome in assay [1], in assay [4] and in assay [5] was inactive.

Consider `CC=C(C)C=CC=C(C)C`, for which the compound was called inactive in assay [1], in assay [4] and in assay [5].

`NC(=O)Nc1ccccc1`: the call in assay [1], in assay [2] and in assay [5] was inactive.

As to `CC(=O)c1ccccc1O`, the outcome in assay [1], in assay [3], in assay [4] and in assay [5] was inactive.

In the case of `CCCCC1CCC(=O)O1` (centres undefined), the outcome in assay [1], in assay [3] and in assay [5] was inactive.

For the compound `CCCCCCCCCCCCC`, the outcome in assay [1], in assay [2] and in assay [5] was inactive.

Consider `C=C(C)C1CC=C(C)C(OC(C)=O)C1` (centres undefined), for which the call in assay [1], in assay [3] and in assay [5] was inactive.
